# A selection: hits, their analogues and other compounds. The true share with any hit is near 3.4%.
# Shn3 3UTR inh: reduction of Shn3 3'UTR firefly luciferase signal, primary screen, Schnurri-3 inhibitor project, cell-based, Clone20 osteoblasts, set 2. Clone20 osteoblast Shn3 3'UTR firefly luciferase, 24 h. inhibition, % at 12.5 µM. 0.52% of 360,000 active. AID 588674, 2011;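 active = mean inhibition of at least 75% with every replicate also reaching 75%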;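 note: 0% = median of neutral control wells and 100% = pilot-screen positive control compound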
# HIF-2a inh: HIF-2a reporter inhibitors, primary screen, luminescence, 786-0 RCC cells; 0.72% of 360,000 active; 786-0 RCC cells HIF-2a reporter, luciferase luminescence, overnight; inhibition, % at 18.8 µM;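 active = inhibition of the luminescence signal of 40% or more relative to plate controls, in a single-dose primary screen at 18.75 µM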
# MITF TRPM1 inh: inhibitors of MITF-dependent TRPM1 promoter reporter, primary screen, cell-based, SK-MEL-5, single point, luciferase. SK-MEL-5 TRPM1 promoter luciferase, 24 h. inhibition, % at 12.5 µM. 0.83% of 330,000 active;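 active = mean inhibition across replicates of 60% or more, whatever share of single replicates reaches that level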
# TWEAK Fn14 block: inhibitors of TWEAK-Fn14 signaling, primary screen, luciferase reporter cells, uHTS; inhibition, % at 10 µM; AID 1159606, 2016; TWEAK-stimulated Fn14 reporter cells, luciferase luminescence, 8 h; 2% of 360,000 active; in the data active = inhibition above about 50%
# EBV LMP1 NFkB: EBV LMP1-driven NF-kappaB luciferase reporter inhibitors, primary screen, cell-based, luminescence, single point; LMP1-induced NF-kappaB luciferase reporter cells; AID 504558, 2011; 0.69% of 350,000 active; inhibition, % at 12.5 µM; in the data active = inhibition above about 41%;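 note: 0% = neutral control wells and 100% = reference inhibitor control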
# TROY signal inh: inhibitors of TROY-driven NF-kB signaling, primary screen, Q293 LMP1-TROYcd cells, NF-kB luciferase, uHTS; Q293 LMP1-TROYcd NF-kB luciferase reporter, 4 h; inhibition, % at 10 µM; 0.98% of 360,000 active;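 active = compounds whose plate-normalised and pattern-corrected inhibition of the luciferase reporter signal at the single screening dose is 50% or more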
# Active calls of the source: *; / = no result shown.
SMILES,Shn3 3UTR inh,HIF-2a inh,MITF TRPM1 inh,TWEAK Fn14 block,EBV LMP1 NFkB,TROY signal inh
Cc1ccc(/C=C2/NC(=O)N(c3ccccc3)C2=O)o1,34,-107,-30,8,-16,25
O=C(N/N=C/c1cn(-c2cccs2)nc1-c1ccccc1)c1ccccc1O,12,-137,14,91*,11,62*
CC(=O)c1cccc(NC(=O)C2Cc3c(-c4ccccc4Oc4ccccc4)ccnc3O2)c1 (stereo not drawn),9,18,/,51*,/,48
CC(C)(S)[C@@H](N)C(=O)O,74,-3,9,0,55*,3
CC(C)(C)NC(=O)CN(Cc1ccco1)C(=O)CCC(=O)Nc1nccs1,11,5,8,22,3,-2
COc1ccc(NCC(=O)Nc2c(C)cccc2C)cc1S(=O)(=O)N1CCOCC1,9,13,/,-8,8,-3
CC1CCCC(C)N1C(=O)COc1ccc(C(=O)N/N=C/c2ccc(C(=O)O)cc2)cc1 (stereo not drawn),-6,9,-2,0,-13,-7
Cc1cc(C)c(S(=O)(=O)/N=C2\C=C(NS(=O)(=O)c3ccccc3)C(=O)c3ccccc32)c(C)c1,9,8,25,-1,0,18
COc1ccc(S(=O)(=O)NCC(c2cccnc2)N2CCN(c3ccc(F)cc3)CC2)cc1C (stereo not drawn),33,2,16,6,82*,-3
CN(C)C(=O)CSc1cnc2ccccc2n1,4,11,11,17,8,10
O=C(COC(=O)c1ccccc1)NC12CC3CC(CC(C3)C1)C2,-1,-18,-2,5,0,24
O=C(NCc1cccs1)c1csc([C@@H]2C[C@H](O)[C@@H](CO)O2)n1,9,13,/,0,/,7
CCc1ccc(NC(=O)C2CCN(S(=O)(=O)c3ccc4c(c3)NC(=O)C(C)S4)CC2)cc1 (stereo not drawn),90*,5,25,40,27,33
COCC(=O)N(C)C[C@H]1Oc2ncc(Br)cc2C(=O)N([C@@H](C)CO)C[C@H]1C,-3,6,/,9,-5,-6
Cc1cc(=O)oc2c3c(cc(OCC(=O)Nc4ccc(CCO)cc4)c12)OC(C)(C)CC3,91*,-21,-8,-3,-7,0
O=C1/C(=C/c2cccnc2)CCc2c1[nH]c1ccccc21,55,-200,-81,62*,11,7
On1ccccc1=S,83,11,75*,106*,-23,69*
O=C(Nc1ccc2c(c1)OCCO2)C1CCCN1C(=O)Nc1ccccc1 (stereo not drawn),1,5,-2,-22,1,4
O=C(/C(C=Nc1cc2c(oc1=O)CCCC2=O)=C(\O)c1ccccc1)c1ccccc1,-17,-131,-11,-12,-9,-47
O=C1/C(=C\c2cccc([N+](=O)[O-])c2O)SC(=S)N1Cc1ccccc1,-18,-30,20,69*,20,50
O=C1C(=Cc2ccccc2Cl)CCc2ccccc21,-31,-231,/,58*,/,19
COc1cc2oc(=O)cc(CN3CCOCC3)c2cc1Cl,6,-3,/,-18,/,-12
Cc1nc(NCC2CCCO2)c2oc3ccccc3c2n1 (stereo not drawn),9,5,11,-4,2,-1
Cc1cc(-c2csc(Nc3ccccn3)n2)ccc1F,-53,-248,-13,51*,-78,-10
CCOc1cc(-c2c(C#N)c(N)nc3c2CCc2ccccc2-3)ccc1O,-2,-53,5,75*,7,14
SMILES,Shn3 3UTR inh,HIF-2a inh,MITF TRPM1 inh,TWEAK Fn14 block,EBV LMP1 NFkB,TROY signal inh
COc1ccc(-c2ccc(NC(=O)c3ccco3)cc2)nn1,24,-1,21,77*,57*,43
CN(C)c1ccc(C2Nc3ccccc3C(=O)N2CCCN2CCOCC2)cc1 (stereo not drawn),-4,-61,7,56*,1,26
Cc1ccc(C(=O)SC2=NCCS2)cc1,4,1,17,60*,4,49
Cc1nc2ccc3nc(NC(=O)C4COc5ccccc5O4)sc3c2s1 (stereo not drawn),-14,-116,/,23,-1,1
C/C(=N/NC(=O)C(O)(c1ccccc1)c1ccccc1)c1ccc([N+](=O)[O-])o1,-8,0,65*,-6,2,-15
COc1ccc(C(CNC(=O)C(CCSC)NC(=O)c2ccccc2Cl)N2CCCC2)cc1 (stereo not drawn),20,6,2,2,1,-25
CC(C)CCn1c(N)c(S(=O)(=O)c2cccs2)c2nc3ccccc3nc21,16,4,-11,90*,-19,86*
CC(NC(=O)/C(C#N)=C/c1ccc([N+](=O)[O-])o1)c1ccccc1 (stereo not drawn),94*,78*,58,5,-6,5
Cc1ccc(OCCOC(=O)c2cc(S(=O)(=O)N3CCCCC3)ccc2N2CCOCC2)cc1,78,6,/,40,6,25
O=C(NCc1ccco1)C1Cc2c(-c3cccc(F)c3)ccnc2O1 (stereo not drawn),21,0,/,7,/,18
O=Cc1ccc(OCc2cccc(C(F)(F)F)c2)cc1O,4,-107,1,15,20,30
CCOC(=O)C1CCN(C(=O)C(C)N(c2ccc(Oc3ccccc3)cc2)S(C)(=O)=O)CC1 (stereo not drawn),87*,10,14,21,21,14
COc1ccc(NC(=O)CN2C(=O)NC3(CCCC3)C2=O)c(OC)c1,4,-4,-4,81*,-10,7
COc1ccc(NC(=O)c2cccc(N3C(=O)c4cccc([N+](=O)[O-])c4C3=O)c2)cc1,-8,8,-9,1,2,5
COc1ccccc1NC(=O)COc1ccc(/C=N/NC(=O)CSCc2ccc(Cl)cc2)cc1,-6,14,-2,33,8,51*
COc1cc(/C=C2\CCC(C3CCCC3)C2=O)cc(OC)c1OC (stereo not drawn),-7,-196,-45,-81,0,-55
COc1ccc([N+](=O)[O-])cc1NCc1c(F)cccc1F,17,8,/,59*,-2,4
CCC(=O)Nc1ccc2c(c1)N(C(C)=O)c1ccccc1CC2,0,20,0,9,1,-12
CCCOc1ccc(/C=N/Nc2ccccc2[N+](=O)[O-])c(OCCC)c1,7,-34,13,56*,3,35
O=C(c1ccco1)N1CCN(c2ncnc3sc4c(c23)CCC4)CC1,24,8,-16,-7,16,-11
O=C(NNC(=O)C1C2C=CC(C2)C1C(=O)O)c1ccccc1O (stereo not drawn),-26,4,-4,1,-1,-6
